# Source: PubChem
# Sampled rows, rich in hits. Any-hit rate of the full collection: about 14%.
# FBPA Giardia inh: Giardia lamblia aldolase inhibition; actives 0.71% (n = 290,000); Potency, µM (highest dose often 59.6 µM), without a hit: at the top dose activity, negative = inhibition, hits mostly inhibitors; A8B2U2; purified Giardia FBPA; further: potency means the concentration at half of the fitted maximal effect; nearly all actives have a fitted effect of over 55% in size
# Target sequence (A8B2U2 whole entry, looked up): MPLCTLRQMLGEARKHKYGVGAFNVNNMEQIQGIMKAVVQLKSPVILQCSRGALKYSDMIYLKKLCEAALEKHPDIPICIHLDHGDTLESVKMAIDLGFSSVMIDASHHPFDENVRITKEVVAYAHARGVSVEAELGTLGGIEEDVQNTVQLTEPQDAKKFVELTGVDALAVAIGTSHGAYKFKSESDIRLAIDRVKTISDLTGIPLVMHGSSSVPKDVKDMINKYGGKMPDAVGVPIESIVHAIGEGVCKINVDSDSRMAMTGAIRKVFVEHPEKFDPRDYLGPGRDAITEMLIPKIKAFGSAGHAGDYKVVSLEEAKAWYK
#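 Giardia FBPA (40 nM reagent) was preincubated 10 min at RT with compound (up to 57.5 uM final), then substrate plus GAPDH/TPI/NAD/arsenate coupling system with diaphorase/resazurin was added; resorufin fluorescence (525/598 nm) was read after 20 min.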
# Sm TGR block: S. mansoni TGR enzyme inhibition; AID 485364; actives 3% (n = 360,000); Potency, µM (titrated, usually from 114 µM), for inactives: at the highest dose activity change, negative = inhibition, usual class: inhibitors; purified TGR, DTNB reduction, TNB absorbance 405 nm; further: potency means the concentration at half of the fitted maximal effect; nearly all actives have a fitted effect of over 60% in size
#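 TGR 20 nM + NADPH 100 uM (dispensed conc.), cpd preinc 15 min RT; start with NADPH (500 uM addition) then DTNB (15 mM addition). Kinetic TNB absorbance, 405 nm filter. Four-parameter Hill fit across titration.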
# Pf growth 48h: P. falciparum growth inhibition at 48 hours (one generation); P. falciparum luciferase growth in erythrocytes, 48 h; Potency, µM (highest dose often 28.7 µM), without a hit: top-dose activity change, negative = inhibition, hits mostly inhibitors; actives 5.9% (n = 310,000); further: potency means the concentration at half of the fitted maximal effect
#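 Luciferase-expressing P. falciparum in infected erythrocytes (2% hematocrit, 0.1% parasitemia final) in RPMI 1640/0.5% Albumax were exposed to compound for 48 hours at 37 C, 5% CO2; growth read as luminescence.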
# Pf growth 96h: P. falciparum growth inhibition at 96 hour, primary screen for plastid delayed-death inhibitors | P. falciparum luciferase reporter growth, 96 h | Potency, µM (titrated, usually from 28.7 µM), for the others: at the top dose activity change, negative = inhibition, hits mostly inhibitors | actives 6.9% (n = 320,000); further: potency means the concentration at half of the fitted maximal effect
#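 96 h incubation, 37 C, 5% CO2, of luciferase-reporter P. falciparum-infected RBCs (2% hematocrit, 0.05% parasitemia final) with test compounds; endpoint luminescence.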
# HCMV antiviral: inhibitors of human cytomegalovirus; HFF cells, HCMV-luciferase reporter, 72 h; hits give low values; activity change, negative = inhibition, % at 57.5 µM; actives 4.5% (n = 410,000); AID 1259415; in the data active means activity change below about -60%; inconclusive means no clear call, values can overlap the other calls; inactive means above about -39%
#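 Steps: HFFs plated, 16 h 37C; compounds added; HCMV-luciferase added to MOI 1 PFU/cell; 72 h 37C; OneGlo reagent, 5 min room temperature; luminescence read, normalized to controls.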
# * = called active by the depositor; ? = inconclusive; . = not tested or not shown; [ ] = dose if it differs, or a comment. Unless noted, the call rests on the fitted dose curve; in most records, active means well fitted curve in the direction sought with a large enough effect; inconclusive means small, poorly fitted or top-dose-only effect, or another doubt; inactive means no such curve, though single readings can be large; an effect the other way counts as inactive or inconclusive. On the % scale 0 is the no-effect control and ±100 the full control effect.
SMILES,FBPA Giardia inh,Sm TGR block,Pf growth 48h,Pf growth 96h,HCMV antiviral
COc1cc(/C=C/C=C2/CC/C(=C/C=C/c3ccc(O)c(OC)c3)C2=O)ccc1O,.,.,.,.,-99*
Nc1c(C(=O)Nc2nc3ccccc3s2)sc2nc(-c3cccs3)ccc12,-12%[12.9 µM],11%,82%,0%,.
CCOC(=O)CSc1cc(C)c(C#N)c2nc3ccccc3n12,-16%,2.5µM*,11%,24%,-15
Cc1ccc(N2CC(NC(=O)CCc3ccccc3)CC2=O)cc1C (stereo not drawn),.,0%,.,.,-30
CCC(=O)NC(=S)Nc1ccc(-c2nc3ccc(C)cc3s2)cc1,3%,1%,123%,12µM*,41
COc1ccc2nc(N/C(N)=N/C(=S)Nc3cccc(C)c3)nc(C)c2c1,10%,-3%,?,20%,-7
COc1ccc(S(=O)(=O)N2CCCCCC2)cc1NC(=O)c1ccccc1,.,3%,2%,?,-37
CCn1c(SCC(=O)N2CCOCC2)nnc1C(C)NC(=O)c1ccccc1 (stereo not drawn),-8%,1%,8%,-7%,9
CC(C)(C)OC(=O)NC(NC(=O)OCC1c2ccccc2-c2ccccc21)C(=O)O (stereo not drawn),-25%,.,.,.,.
O=C(C/C=N/OCc1ccc(Cl)cc1Cl)c1ccc(Cl)cc1,1%,-17%,?,-24%,-6
Nc1c(C(=O)N2CCCC2)sc2nc(-c3ccccc3)ccc12,-4%,7%,135%,100%,5
COc1ccc(N(C(=O)CNC(=O)c2ccco2)C(C(=O)NC2CCCC2)c2ccncc2)cc1 (stereo not drawn),5%,.,11%,2.6µM*,-10
O=C(NC1C2CCCC1CN(C1CC1)C2)c1ccc(Cl)cc1 (stereo not drawn),-24%,80%,?,?,-64*
Cc1ccsc1/C=N/NC(=O)c1cc(-c2ccncc2)nc2ccccc12,-2%,-4%,?,?,-95*
CC1(C(=O)NCc2ccncc2)Cc2c(-c3cccc(C(F)(F)F)c3)ccnc2O1 (stereo not drawn),.,.,.,.,-1
CCc1ccc(-c2csc(NC(=O)C3=NN(c4ccccc4)C(=O)CC3)n2)cc1,-10%,-7%,-29%,?,-22
c1ccc(-c2ccc3ccccc3n2)cc1,.,.,.,.,30
CC(=O)Nc1ccccc1OCC(=O)NC(C)c1ccccc1 (stereo not drawn),9%,-1%,2%,-9%,76
Fc1ccc2c(c1)-c1c(cnc3cc(-c4ccc(Cl)cc4)nn13)CO2,.,2%,.,.,32
Cc1cccc(C)c1NC(=O)CN(C)C(=O)C1CCN(c2ncnc3sc(C)c(C)c23)CC1,.,9%,?,7.4µM*,?
COc1cccc(-c2cc(C(=O)NCc3ccco3)c3ccccc3n2)c1,6%,?,?,?,-24
Cc1ccc(/C=N/NC(=O)c2ccc3nc[nH]c3c2)o1,-2%,-1%,?,-7%,-60*
CC(C)CNC(=O)c1coc(=O)c(Br)c1,0%,-9%,?,.,-77*
CSc1ccccc1NC(=O)CN1CCN(c2ccccn2)CC1,14%,36%,7.4µM*,8.3µM*,-63*
O=c1c2c3c(sc2n(Cc2cc(=O)n4ccccc4n2)c(=O)n1-c1ccc(Cl)cc1)CCC3,.,4%,.,.,18
SMILES,FBPA Giardia inh,Sm TGR block,Pf growth 48h,Pf growth 96h,HCMV antiviral
CCCCNC(=S)N/N=C/c1ccc(C#N)cc1,-17%,6%,-28%,9.3µM*,?
COC(=O)CNC(=O)C(=O)OC,1%,.,.,.,.
O=C(CNC(=O)c1ccco1)OCc1ccccc1F,.,.,.,.,12
CCc1ccccc1NC(=O)c1nc2nc(C)cc(C(F)F)n2n1,.,7%,.,.,?
Cc1ccc(Cn2c(SCc3ccc(C(=O)N4CCCCC4)cc3)nc3ccncc32)cc1,.,-19%,.,.,-60*
COc1ccc(Oc2ncc3nc(-c4ccccc4)c(=O)n(CCC#N)c3n2)cc1,-4%,.,.,.,.
CCN(Cc1ccccc1)c1ccc(N=Nc2nn(C)c(C)c2[N+](=O)[O-])cc1,0%,-5%,1.7µM*,?,?
COc1ccc2c(c1)C(=O)[C@H](OC(=O)NS(=O)(=O)c1ccc(F)cc1)[C@@H](c1ccc(OC)c(Br)c1)O2,1%,.,.,.,.
Cn1c(CCN2CCN(c3ccccn3)CC2)nc2cc(NC(=O)COc3ccc(Cl)cc3)ccc21,10%,-3%,?,?,-97*
CC(=O)Nc1ccc(S(=O)(=O)N2CCCC(C(=O)O)C2)cc1 (stereo not drawn),9%,11%,1%,8%,?
COc1ccc(N(C(=O)Cc2cccs2)C(C(=O)NC2CCCC2)c2ccncc2)cc1 (stereo not drawn),.,-10%,4%,-2%,47
COc1ccc(C2C=C(c3ccc(F)cc3)Nc3nc(-c4ccc(Cl)cc4)nn32)cc1 (stereo not drawn),.,1%,.,.,-101*
NC(=O)[C@@H]1CCCN1C(=O)c1ccc2nc(Cc3cccc(Cl)c3)oc2c1,.,-12%,2%,10µM*,-35
CC(C)(O)C#Cc1ccc(CN2CCCC(CO)(Cc3cccc(Cl)c3)C2)cc1 (stereo not drawn),1%,-11%[57.1 µM],?,-12%,-82*
COc1ccc(C)cc1NC(=O)C(c1ccccc1)N1CCN(CC(=O)N2CCCC2)CC1 (stereo not drawn),.,-9%,12µM*,12µM*,-29
CCC(C)n1c(SCC(=O)NC2CC2)nc2ccccc2c1=O (stereo not drawn),.,.,.,.,-27
NS(=O)(=O)c1ccc(Nc2nc(-c3ccc(O)cc3O)cs2)cc1,-21%,4%,.,30%,-91*
CC1=NOC(=O)/C1=C\c1ccc(-c2ccccc2Br)o1,-25%,?,5%,15µM*,-10
COc1ccc(CN(CC(=O)NC2CCCC2)C(=O)c2ccc(-c3ccccc3)[nH]2)cc1,-1%,8%,?,7%,-29
CCOC(=O)N1CCN(C(=O)CCCCCn2c(=S)[nH]c3ccsc3c2=O)CC1,?,0%,?,57%,-2
CCOC(=O)/C=C/C(=O)Nc1nccs1,8%,40µM*,?,86%,0
CC(C)(C)c1ccc2c(c1)OC(C(=O)N/N=C\c1ccncc1)CO2 (stereo not drawn),0%,0%,-24%,22%,4
Cc1cccc(-n2nc([N+](=O)[O-])c(=NC3CCN(Cc4ccccc4)CC3)n2O)c1,-8%,1%,?,?,-64*
CCN(CC)C(=O)c1cnn(-c2ccccc2)c1NC(=O)c1ccccc1F,7%,-4%,-12%,0.93µM*,-5
CCCCCCCCCCCCCC(=O)OCC(COP(=O)([O-])OCC[N+](C)(C)C)OC(=O)CCCCCCCCCCCCC (stereo not drawn),.,.,9%,9%,.
